For 17 compounds, inhibition results are on record in ChEMBL document CHEMBL1961873, “Compounds: GSK PKIS; Assays: Nanosyn kinase panel” (2012).

Broadly, the inhibition is the change of the read-out against control, counted positive when it falls.

Assay [1] addresses T1, Serine/threonine-protein kinase TBK1 (Homo sapiens) (UniProt Q9UHD2).
T1 sequence (whole entry): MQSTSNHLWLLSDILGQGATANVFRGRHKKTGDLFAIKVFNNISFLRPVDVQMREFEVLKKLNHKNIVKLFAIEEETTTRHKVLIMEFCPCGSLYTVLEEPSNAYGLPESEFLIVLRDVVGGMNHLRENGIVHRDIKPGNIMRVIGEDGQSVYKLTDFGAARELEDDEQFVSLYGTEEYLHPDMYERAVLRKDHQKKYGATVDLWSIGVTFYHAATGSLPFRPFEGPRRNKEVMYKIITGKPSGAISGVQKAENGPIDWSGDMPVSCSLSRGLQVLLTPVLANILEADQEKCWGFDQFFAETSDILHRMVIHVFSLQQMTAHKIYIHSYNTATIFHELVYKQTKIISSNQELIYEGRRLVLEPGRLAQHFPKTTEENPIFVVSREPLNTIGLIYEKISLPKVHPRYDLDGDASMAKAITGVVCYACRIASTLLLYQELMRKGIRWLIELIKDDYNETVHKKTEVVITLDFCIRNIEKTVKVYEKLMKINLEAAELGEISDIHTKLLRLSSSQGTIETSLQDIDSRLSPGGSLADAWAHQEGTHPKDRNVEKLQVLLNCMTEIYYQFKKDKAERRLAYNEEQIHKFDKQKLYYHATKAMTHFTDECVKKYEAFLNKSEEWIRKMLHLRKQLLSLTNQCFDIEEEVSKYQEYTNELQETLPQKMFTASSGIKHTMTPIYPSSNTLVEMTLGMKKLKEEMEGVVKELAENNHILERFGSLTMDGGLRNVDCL
Particulars: at 1 µM.

Assay [2] has as its target T2, Testis-specific serine/threonine-protein kinase 1 (Homo sapiens) (UniProt Q9BXA7).
T2 sequence (whole entry): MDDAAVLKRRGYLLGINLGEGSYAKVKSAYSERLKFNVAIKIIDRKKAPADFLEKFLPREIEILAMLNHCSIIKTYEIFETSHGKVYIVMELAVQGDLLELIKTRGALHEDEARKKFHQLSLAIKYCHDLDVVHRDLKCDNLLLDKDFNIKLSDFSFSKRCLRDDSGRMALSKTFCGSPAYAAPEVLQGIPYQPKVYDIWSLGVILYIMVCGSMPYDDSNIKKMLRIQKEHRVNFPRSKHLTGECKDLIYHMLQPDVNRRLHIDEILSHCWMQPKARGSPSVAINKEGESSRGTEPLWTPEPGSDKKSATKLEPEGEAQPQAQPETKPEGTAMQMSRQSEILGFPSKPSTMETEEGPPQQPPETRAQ
The conditions noted are these: at 0.1 µM.

Assay [3] addresses T2, Testis-specific serine/threonine-protein kinase 1 (Homo sapiens). The conditions noted are these: at 1 µM.
For assay [4], the target named is T3, Testis-specific serine/threonine-protein kinase 2 (Homo sapiens) (UniProt Q96PF2).
T3 sequence (whole entry): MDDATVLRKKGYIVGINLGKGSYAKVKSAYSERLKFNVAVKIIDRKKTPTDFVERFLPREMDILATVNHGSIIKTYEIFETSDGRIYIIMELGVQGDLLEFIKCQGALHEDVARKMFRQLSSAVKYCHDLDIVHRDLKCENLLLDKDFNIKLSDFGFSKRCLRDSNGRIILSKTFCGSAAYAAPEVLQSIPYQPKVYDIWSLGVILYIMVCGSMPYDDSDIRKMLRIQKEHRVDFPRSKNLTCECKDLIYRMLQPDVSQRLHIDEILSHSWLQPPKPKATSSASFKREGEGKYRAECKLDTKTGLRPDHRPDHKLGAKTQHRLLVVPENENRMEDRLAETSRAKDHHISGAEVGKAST
Particulars: at 0.1 µM.

Assay [5] concerns the target T3, Testis-specific serine/threonine-protein kinase 2 (Homo sapiens). The conditions noted are these: at 1 µM.
Assay [6] deals with Casein kinase I isoform alpha (Homo sapiens) (UniProt P48729). Particulars: at 0.1 µM.
Casein kinase I isoform alpha (Homo sapiens), sequence (P48729 2-337 limits assumed): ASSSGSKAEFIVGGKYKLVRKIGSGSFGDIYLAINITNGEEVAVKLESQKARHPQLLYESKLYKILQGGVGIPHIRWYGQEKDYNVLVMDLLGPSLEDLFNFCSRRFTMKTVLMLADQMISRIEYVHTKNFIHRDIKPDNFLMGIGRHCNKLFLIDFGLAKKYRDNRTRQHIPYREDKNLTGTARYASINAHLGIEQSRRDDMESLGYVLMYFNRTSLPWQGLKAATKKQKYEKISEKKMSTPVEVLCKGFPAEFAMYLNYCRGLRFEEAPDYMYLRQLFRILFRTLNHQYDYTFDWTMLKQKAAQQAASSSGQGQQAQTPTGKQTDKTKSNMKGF
Assay [7] has the same target. Particulars: at 1 µM.
Assay [8] concerns the target Casein kinase I isoform gamma-1 (Homo sapiens) (UniProt Q9HCP0). Particulars: at 0.1 µM.
Assay [9] shares this target. Particulars: at 1 µM.
Assay [10] concerns the target Casein kinase I isoform gamma-2 (Homo sapiens) (UniProt P78368). Particulars: at 0.1 µM.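 Further: values are mean inhibition figures reported as part of the GSK PKIS dataset.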

Casein kinase I isoform gamma-1 (Homo sapiens), sequence (Q9HCP0 whole entry, looked up, canonical isoform): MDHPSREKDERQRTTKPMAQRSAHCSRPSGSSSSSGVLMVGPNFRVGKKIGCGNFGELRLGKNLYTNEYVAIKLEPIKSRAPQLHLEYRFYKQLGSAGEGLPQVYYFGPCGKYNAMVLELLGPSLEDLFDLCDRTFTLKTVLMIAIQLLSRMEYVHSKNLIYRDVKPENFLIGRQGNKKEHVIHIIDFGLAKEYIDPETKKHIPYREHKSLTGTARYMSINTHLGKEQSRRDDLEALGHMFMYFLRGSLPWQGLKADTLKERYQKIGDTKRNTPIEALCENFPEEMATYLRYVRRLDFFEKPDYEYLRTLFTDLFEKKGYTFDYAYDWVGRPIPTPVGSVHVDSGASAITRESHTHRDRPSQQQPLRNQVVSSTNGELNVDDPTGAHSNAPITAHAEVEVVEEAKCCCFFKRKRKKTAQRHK
Casein kinase I isoform gamma-2 (Homo sapiens), sequence (P78368 whole entry, looked up, canonical isoform): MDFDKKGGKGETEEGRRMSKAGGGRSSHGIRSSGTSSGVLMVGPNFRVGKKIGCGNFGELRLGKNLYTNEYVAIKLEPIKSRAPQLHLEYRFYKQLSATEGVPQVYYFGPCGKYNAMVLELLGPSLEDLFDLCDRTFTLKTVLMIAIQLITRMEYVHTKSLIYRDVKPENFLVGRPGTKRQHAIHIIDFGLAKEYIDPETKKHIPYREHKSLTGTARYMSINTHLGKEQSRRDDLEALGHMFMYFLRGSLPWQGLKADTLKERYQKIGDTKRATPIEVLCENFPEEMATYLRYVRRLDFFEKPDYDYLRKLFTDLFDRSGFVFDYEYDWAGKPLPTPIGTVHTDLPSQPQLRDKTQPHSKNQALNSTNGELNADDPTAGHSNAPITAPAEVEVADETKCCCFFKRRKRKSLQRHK

As to `COc1cc2ncn(-c3cc(O[C@@H](C)c4ccccc4Cl)c(C(N)=O)s3)c2cc1OC`, the inhibition in assay [1] came out at 27%; in [2], 3.02%; in [3], 5.73%; in assay [4], 1.37%; in [5], 1.24%; in assay [6], 4.77%. The inhibition in assay [7] came out at 4.44%; in assay [8], 4.61%; in assay [9], 5.05%; in assay [10] it was 4.07%.

Consider `CC1=C(C(=O)Nc2ccc3[nH]ncc3c2)C(c2ccc(Cl)c(Cl)c2)CC(=O)N1` (stereo not drawn), for which the inhibition in assay [1] was 0.46%; in assay [2], 2.84%; in assay [3], -0.6%; in assay [4] it was 1.93%; in assay [5], -1.29%; in assay [6] it was -1.74%. For the same compound, the inhibition is 1.97% in assay [7], 0.83% in assay [8], 1.68% in [9] and 0.32% in [10].

Consider `O=C1NC(=O)C(c2cccc(Cl)c2)=C1Nc1ccc(O)c(Cl)c1`, for which the inhibition in assay [1] was 23.9%; in [2] it was 1.11%; in assay [3], 1.63%; in assay [4], -0.57%; in assay [5], 0.16%; in [6], 1.72%. Also, the inhibition in [7] was 9.44%; in [8], 0.2%; in assay [9] it was 1.3%; in [10] it was 0.09%.

For the compound `CC(C)=Cc1cccc2c1/C(=N/Nc1ccc(S(N)(=O)=O)cc1)C(=O)N2`, the inhibition in [1] was found to be 26.3%; in [2], 1.27%; in assay [3] it was 2.47%; in assay [4], 0.49%; in [5], 0.88%; in assay [6], 6.16%. The inhibition is 2.83% in assay [7], 0.52% in assay [8], 1.12% in [9] and 1.67% in [10].

Consider `COc1ccccc1Nc1ncc(-c2ccccc2)o1`, for which the inhibition in assay [1] amounted to 2.91%; in [2], 4.78%; in [3], 4.46%; in [4], 2.44%; in assay [5], 2.11%; in [6], 2.14%. In addition, the inhibition is 2.52% in assay [7], 4.56% in [8], 5.25% in assay [9] and 4.37% in assay [10].

For `CCn1c(-c2nonc2N)nc2cncc(C(=O)N3CC[C@H](N)C3)c21`, the inhibition in assay [1] is 19.7%; in assay [2], 7.36%; in [3] it was 18.9%; in [4], 3.56%; in [5] it was 5.01%; in assay [8], 3.59%. The inhibition in [9] was found to be 4.35%; in assay [10], 3.12%.

Consider `CCn1c(-c2nonc2N)nc2ccncc21`, for which the inhibition is 1.82% in assay [1]; 2.36% in [2]; 1.75% in [3]; 0.59% in assay [4]; -0.93% in [5]; 0.34% in assay [6]. For the same compound, the inhibition was 1.43% in assay [7], 0.65% in assay [8], -0.84% in assay [9] and 0.24% in [10].

As to `CCCN1CCC=C(c2ccc(Nc3nc(Nc4ccccc4C(N)=O)c4cc[nH]c4n3)c(C)c2)C1`, the inhibition in assay [1] was 9.03%; in assay [2], 29.9%; in assay [3], 76.7%; in [4] it was 7.28%; in assay [5] it was 37.6%; in assay [6] it was 8.97%. Besides, the inhibition in assay [7] stood at 47.6%; in assay [8], 22.5%; in assay [9] it was 59.8%; in assay [10], 31.1%.

Regarding `NS(=O)(=O)c1ccc(N/N=C2\C(=O)Nc3ccc(C(=O)NCCc4c[nH]cn4)cc32)cc1`, the inhibition was 26.8% in [1]; 6.64% in [2]; 11.2% in [3]; 3.37% in assay [4]; 1.67% in [5]; 9.71% in assay [6]. For the same compound, the inhibition in [7] stood at 8.41%; in assay [8] it was 4.44%; in assay [9], 9.85%; in assay [10], 3.01%.

Consider `CCn1c(-c2nonc2N)nc2cnc(Oc3cccc(NC(=O)c4ccc(OCCN5CCOCC5)cc4)c3)cc21`, for which the inhibition turned out to be 7.42% in assay [1]; 24.3% in [2]; 72.8% in assay [3]; 2.29% in [4]; 3.44% in assay [5]; 0.67% in [6]. Besides, the inhibition in assay [7] is 1.31%; in assay [8], 3.07%; in assay [9] it was 2.93%; in [10] it was 2.55%.

`COc1ccc(-c2coc3ncnc(N)c23)cc1`: the inhibition is 7.65% in assay [1]; 4.08% in [2]; 3.27% in assay [3]; 1.1% in assay [4]; 0.95% in assay [5]; 6.3% in assay [6]. Besides, the inhibition in [7] stood at 4.04%; in [8] it was 4.29%; in assay [9], 4.94%; in assay [10], 4.25%.

Take `CC1=C(C(=O)Nc2ccc3[nH]ncc3c2)C(c2ccc3ccccc3c2)CC(=O)N1` (stereo not drawn): the inhibition is 4.09% in [1]; 1.35% in [2]; 1.04% in assay [3]; 1.35% in assay [4]; 0.44% in [5]; 1.57% in assay [6]. In addition, the inhibition in assay [7] came out at 3.29%; in assay [8], 1.69%; in assay [9] it was 3.15%; in assay [10], 1.16%.

As for `Cn1cc(C=C2C(=O)Nc3cccnc32)c2ccccc21`, the inhibition in assay [1] is 10.2%; in assay [2] it was 1.87%; in [3], 1.12%; in assay [4], -0.65%; in assay [5], -0.52%; in assay [6], 3.21%. Besides, the inhibition was determined as 14.3% in assay [7], 2.59% in assay [8], 4.56% in assay [9] and 1.76% in assay [10].

For `Nc1nc(-c2ccccn2)c(-c2ccc3ncccc3n2)s1`, the inhibition amounted to 5.59% in assay [1]; 2.46% in [2]; 2.87% in assay [3]; 0.45% in [4]; 1.96% in assay [5]; 2.13% in assay [6]. Moreover, the inhibition in assay [7] came to 6.1%; in [8] it was 3.23%; in assay [9] it was 12.6%; in [10], 3.14%.

For the compound `Fc1cccc(COc2ccc(Nc3ncnc4sc(-c5cccs5)cc34)cc2Cl)c1`, the inhibition in assay [1] was 2.3%; in assay [2], 0.6%; in assay [3], 1.28%; in [4], 0.22%; in assay [5], 0%; in [6], -0.37%. The inhibition is 2.33% in assay [7], 0.39% in assay [8], -0.08% in assay [9] and 0.42% in [10].

For `CN1CCC(C(=O)Nc2n[nH]c3nnc(-c4ccccc4)cc23)CC1`, the inhibition came to 3.05% in [1]; 5.87% in assay [2]; 6.95% in assay [3]; 3.85% in assay [4]; 6.08% in assay [5]; 2.13% in [6]. For the same compound, the inhibition in assay [7] was 4%; in assay [8], 5.08%; in assay [9] it was 5.43%; in [10], 3.51%.

Consider `COC(=O)Nc1nc2cc(Oc3ccc(NC(=O)Nc4cccc(C(=O)O)c4)cc3)ccc2[nH]1`, for which the inhibition in assay [1] is 2.42%; in [2], 0.41%; in assay [3] it was 0.96%; in [4] it was 0.4%; in assay [5], 0.93%; in assay [6] it was 2.25%. Besides, the inhibition was 0.72% in [7], -2.42% in assay [8], -2.13% in assay [9] and -2.21% in assay [10].
